Assay [1] can be described thus: yeast TOR pathway RPL19A-GFP modulators, primary screen, cell-based, S. cerevisiae, multiplex flow cytometry (AID 1862; in the data active means percent of DMSO control GFP below about 86%;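 further: lower values mimic rapamycin by blocking the RPL19A rise seen in DMSO cells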). The settings on record: S. cerevisiae RPL19A-GFP strain, flow cytometry fluorescence, 3 h; at 10 µM; stronger effect = lower value.
Assay [2] in a line: modulators of MEP2-GFP levels in yeast, primary screen, S. cerevisiae, multiplex flow cytometry (AID 1867;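 active means GFP response, as percent of the DMSO control, above the screen-wide mean plus 3 SD, about 139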;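 further: median GFP channel fluorescence of barcode-gated MEP2-GFP cells measured by flow cytometry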). The settings on record: S. cerevisiae MEP2-GFP strain, 3 h, at 10 µM, stronger effect = higher value, 100% means same as DMSO wells.
Assay [3] can be described thus: modulators of CIT2-GFP expression in yeast, primary screen, S. cerevisiae, GFP fusion, multiplex flow cytometry (AID 1870;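 active means percent response above a set limit, the screen-wide mean plus 3 SD, cut at about 130% in these data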;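 further: barcoded CIT2-GFP strain pooled with four other GFP strains with rapamycin as positive control; median GFP fluorescence per well over plate mean of DMSO wells so 100% = DMSO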). To be noted: 3 h, at 10 µM, stronger effect = higher value.
The nature of assay [4]: modulators of LAP4-GFP expression in yeast, primary screen, S. cerevisiae, multiplex flow cytometry (AID 1873;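 active means GFP signal, as percent of the solvent control, above the screen mean plus 3 SD, about 149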). The settings on record: 3 h, at 10 µM, stronger effect = higher value.
A short description of assay [5]: modulators of AGP1-GFP expression in yeast TOR pathway, primary screen, cell-based, multiplex flow cytometry, S. cerevisiae (AID 1887;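 active means GFP signal above the screen-wide mean plus 3 SD, that is over about 124.5% of the solvent control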;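 further: AGP1-GFP fusion strain of S. cerevisiae within a five-strain barcoded multiplex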). The settings on record: 3 h, at 10 µM, stronger effect = higher value.
Assay [6] in a line: inhibitors of CD8+ T cell-vesicle binding, pilot screen, LFA-1/ICAM-1 modulator project, MLPCN validation set, flow cytometry (AID 2523;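 active means response below a set limit, under 55% cells CD8-positive and vesicle-bound, and CD8 cells' 90th-percentile brightness under 279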;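 on vesicle binding response: mean PE anti-B7-1 fluorescence of CD8+ cells relative to row control; 100% = QL9-loaded vesicles with DMSO vehicle in the same plate row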). The settings on record: 2C mouse CD8+ T cells, at 7 µM, stronger effect = lower value; double positive events: measured here: CD8+/vesicle+ event percentage.
Assay [7] addresses Integrin beta-1 (Homo sapiens) + Integrin alpha-4 (Homo sapiens) (UniProt P13612+P05556). Kind of assay: inhibition of HUTS-21 binding to VLA-4, pilot screen, VLA-4 allosteric modulator project, U937 cells, HUTS-21 mAb, flow cytometry, validation set (AID 2674;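 active means inhibition above 50%, about 3 SD of the validation set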;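 further: antibody binding induced by the VLA-4 ligand LDV present at three times its Kd; 0% = LDV ligand with antibody and no compound and 100% = antibody without LDV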). The settings on record: HUTS-21 LIBS mAb binding, at 6.7 µM, stronger effect = higher value, binding induced by LDV ligand.
Assay [8] is described as follows: superoxide lowering in aged yeast cells, pilot screen, validation compound set (AID 2706;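 active means superoxide response below 65% of plate, a cut near 3 SD across the whole screen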;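 further: yeast exposed to compound for one week at 30 degrees C before staining; 100% = mean of all compound wells on the same plate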). The settings on record: S. cerevisiae aging, superoxide DHE fluorescence; at 10 µM; stronger effect = lower value.
For assay [9], the target named is Beta-adrenergic receptor kinase 1 (Homo sapiens) (UniProt P25098). In words: GRK2 binders displacing RNA aptamer, biochemical, validation, human GRK2, bead flow cytometry (AID 488806;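 active means aptamer binding inhibition above 30%, about 3 SD of noise from non-fluorescent compounds; inactive means inhibition at or below 30%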). To be noted: bead-bound GRK2, FAM-aptamer displacement, at 10 µM, stronger effect = higher value.
Sequence of Beta-adrenergic receptor kinase 1 (Homo sapiens) (P25098 whole entry, looked up): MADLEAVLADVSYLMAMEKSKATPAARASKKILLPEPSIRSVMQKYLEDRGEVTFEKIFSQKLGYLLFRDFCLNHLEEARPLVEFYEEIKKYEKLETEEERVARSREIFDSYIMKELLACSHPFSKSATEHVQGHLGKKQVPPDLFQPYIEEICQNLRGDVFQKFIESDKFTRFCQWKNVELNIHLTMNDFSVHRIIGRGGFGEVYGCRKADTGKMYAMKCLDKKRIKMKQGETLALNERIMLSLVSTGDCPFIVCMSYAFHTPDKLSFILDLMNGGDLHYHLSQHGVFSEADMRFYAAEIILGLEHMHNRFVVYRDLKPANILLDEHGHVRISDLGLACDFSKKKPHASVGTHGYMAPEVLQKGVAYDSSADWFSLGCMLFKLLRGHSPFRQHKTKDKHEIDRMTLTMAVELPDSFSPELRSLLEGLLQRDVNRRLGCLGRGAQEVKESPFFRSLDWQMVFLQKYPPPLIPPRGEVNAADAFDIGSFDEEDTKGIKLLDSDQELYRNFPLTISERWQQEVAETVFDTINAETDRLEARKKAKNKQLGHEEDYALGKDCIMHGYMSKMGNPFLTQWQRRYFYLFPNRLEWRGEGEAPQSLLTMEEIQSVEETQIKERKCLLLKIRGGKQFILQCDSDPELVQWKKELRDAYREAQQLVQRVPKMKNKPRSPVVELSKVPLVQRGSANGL
The target of assay [10] is Beta-2 adrenergic receptor (Homo sapiens) (UniProt P07550). Kind of assay: beta2AR agonists driving receptor internalization, pilot screen, cell-based, FAP fluorogen, flow cytometry, validation set (AID 504459;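 active means percent response above 42, roughly 3 SD of non-fluorescent test compounds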;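 further: agonist-driven loss of surface beta2AR via internalization measured by FAP dye flow cytometry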). To be noted: Am2.2-beta2AR cells, FAP surface receptor flow cytometry; at 10 µM; stronger effect = higher value.
Sequence of Beta-2 adrenergic receptor (Homo sapiens) (P07550 whole entry, looked up): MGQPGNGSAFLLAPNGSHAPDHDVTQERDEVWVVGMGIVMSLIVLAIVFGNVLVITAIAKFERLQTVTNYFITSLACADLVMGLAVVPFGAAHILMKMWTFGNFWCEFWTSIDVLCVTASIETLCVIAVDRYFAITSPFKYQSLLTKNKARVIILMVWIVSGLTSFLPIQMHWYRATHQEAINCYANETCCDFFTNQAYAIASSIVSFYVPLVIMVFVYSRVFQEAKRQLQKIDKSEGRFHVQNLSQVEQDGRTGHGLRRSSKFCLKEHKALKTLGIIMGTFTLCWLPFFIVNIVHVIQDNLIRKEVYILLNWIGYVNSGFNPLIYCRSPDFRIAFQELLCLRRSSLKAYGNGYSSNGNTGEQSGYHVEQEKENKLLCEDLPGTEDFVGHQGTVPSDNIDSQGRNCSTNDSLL
Assay [11] has as its target AP-2 complex subunit beta (Homo sapiens) (UniProt P63010). In words: inhibitors of arrestin peptide binding to AP2, pilot screen, biochemical, validation set, GST-AP2 beads, flow cytometry (AID 504541;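 active means inhibition above 54%, about 3 SD of non-fluorescent compounds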;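 further: AP2 carries R879A mutation and is captured from E. coli lysate; bead-bound FITC arrestin peptide fluorescence measuring arrestin peptide binding to AP2; 0% = DMSO wells and 100% = excess unlabeled arrestin peptide control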). The settings on record: FITC arrestin peptide, at 10 µM, stronger effect = higher value, AP2 beta2 appendage fragment, R879A mutant.
Assay [12] in a line: yeast V-ATPase proton transport modulators, S. cerevisiae, pHLuorin, HTS validation (AID 504600).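 Further: plate controls were DMSO for no effect and reference compound for full effect.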 The settings on record: S. cerevisiae pHLuorin cytosolic pH, at 10 µM, stronger effect = higher value.
Assay [13] relates to anti-desmoglein-3 scFv antibody binding to human DSG3. In words: inhibitors of anti-DSG3 scFv binding to DSG3, pilot screen, biochemical, validation compound set, bead-based, flow cytometry (AID 588368;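 active means binding below the plate cutoff, the plate median minus 3 SD, with a reading above zero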;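 further: signal is the median channel fluorescence of bead-bound GFP antibody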). The settings on record: Protein G beads, DSG3-Fc, scFv-GFP binding, at 10 µM, stronger effect = lower value.
Assay [14] can be described thus: inhibitors of fungal efflux pumps CDR1, CDR2, MDR1, pilot screen, validation compound set, multiplex, phenotypic (AID 588506;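 active means efflux inhibition above 0.42, the validation set average plus 4 SD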;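 further: Nile Red retained in cells so higher fluorescence means more efflux inhibition; 0 = negative control wells and 1 = enniatin B 25 µM full block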). To be noted: S. cerevisiae pump-expressing triplex, Nile Red efflux flow cytometry; at 10 µM; stronger effect = higher value; the pumps come from Candida albicans.
Assay [15] addresses ATP-binding cassette sub-family B member 6 (Homo sapiens) (UniProt Q9NP58). Kind of assay: ABCB6 transporter inhibitors, pilot screen, K562-ABCB6 cells, flow cytometry, validation set (AID 588550;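 active means inhibition above the screen-wide mean plus 3 SD, about 51%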;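 further: 0% = DMSO wells and 100% = benzethonium chloride 70 µM positive control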). To be noted: K562-ABCB6 porphyrin accumulation, 1 h, at 10 µM, stronger effect = higher value.
Assay [16] can be described thus: promoters of myeloid differentiation in arrested cells, primary screen, cell-based, GFP/MAC1 double positive, flow cytometry, validation set (AID 588685;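 active means differentiation response of at least 50%, scaled between solvent and reference control, from cells with both markers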;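 further: compound exposure lasts four days before antibody staining and flow analysis; 0% = DMSO wells and 100% = 5 µM fulvestrant positive control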). To be noted: ER-HoxA9 marrow cells, stronger effect = higher value, normalized: vehicle 0, fulvestrant 100.

These results are taken from PubChem BioAssay.

Structures are written as SMILES. Results filed as inconclusive are left out. Calls of active or inactive are those of the source. Unless noted, no stated cut-off is given here; in the data, active means response above about 15%; inactive means the rest.

Sequence of ATP-binding cassette sub-family B member 6 (Homo sapiens) (Q9NP58 whole entry, looked up): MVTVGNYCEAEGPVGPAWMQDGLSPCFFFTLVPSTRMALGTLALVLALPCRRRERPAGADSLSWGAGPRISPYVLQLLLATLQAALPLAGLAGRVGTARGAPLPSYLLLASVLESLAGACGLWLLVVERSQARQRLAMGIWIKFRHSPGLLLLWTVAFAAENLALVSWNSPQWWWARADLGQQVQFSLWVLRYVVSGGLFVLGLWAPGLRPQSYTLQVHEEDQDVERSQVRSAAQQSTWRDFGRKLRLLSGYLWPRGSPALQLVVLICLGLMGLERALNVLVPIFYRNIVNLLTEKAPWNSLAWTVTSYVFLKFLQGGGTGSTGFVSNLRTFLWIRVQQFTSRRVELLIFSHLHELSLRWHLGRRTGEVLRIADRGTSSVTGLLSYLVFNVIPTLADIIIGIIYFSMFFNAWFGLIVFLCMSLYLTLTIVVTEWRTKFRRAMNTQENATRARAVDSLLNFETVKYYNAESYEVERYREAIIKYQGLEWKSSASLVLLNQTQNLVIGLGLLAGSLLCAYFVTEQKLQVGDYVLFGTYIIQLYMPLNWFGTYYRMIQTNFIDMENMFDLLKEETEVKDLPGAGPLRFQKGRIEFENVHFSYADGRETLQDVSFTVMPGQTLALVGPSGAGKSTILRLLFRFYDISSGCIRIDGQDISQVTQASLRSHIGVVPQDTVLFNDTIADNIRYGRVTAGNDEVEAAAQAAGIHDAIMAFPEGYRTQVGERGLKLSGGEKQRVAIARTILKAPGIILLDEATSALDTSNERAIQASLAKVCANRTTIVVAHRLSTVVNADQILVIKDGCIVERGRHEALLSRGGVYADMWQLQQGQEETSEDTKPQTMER
Sequence of AP-2 complex subunit beta (Homo sapiens) (P63010 whole entry, looked up, the tested form may be a part, one chain of several): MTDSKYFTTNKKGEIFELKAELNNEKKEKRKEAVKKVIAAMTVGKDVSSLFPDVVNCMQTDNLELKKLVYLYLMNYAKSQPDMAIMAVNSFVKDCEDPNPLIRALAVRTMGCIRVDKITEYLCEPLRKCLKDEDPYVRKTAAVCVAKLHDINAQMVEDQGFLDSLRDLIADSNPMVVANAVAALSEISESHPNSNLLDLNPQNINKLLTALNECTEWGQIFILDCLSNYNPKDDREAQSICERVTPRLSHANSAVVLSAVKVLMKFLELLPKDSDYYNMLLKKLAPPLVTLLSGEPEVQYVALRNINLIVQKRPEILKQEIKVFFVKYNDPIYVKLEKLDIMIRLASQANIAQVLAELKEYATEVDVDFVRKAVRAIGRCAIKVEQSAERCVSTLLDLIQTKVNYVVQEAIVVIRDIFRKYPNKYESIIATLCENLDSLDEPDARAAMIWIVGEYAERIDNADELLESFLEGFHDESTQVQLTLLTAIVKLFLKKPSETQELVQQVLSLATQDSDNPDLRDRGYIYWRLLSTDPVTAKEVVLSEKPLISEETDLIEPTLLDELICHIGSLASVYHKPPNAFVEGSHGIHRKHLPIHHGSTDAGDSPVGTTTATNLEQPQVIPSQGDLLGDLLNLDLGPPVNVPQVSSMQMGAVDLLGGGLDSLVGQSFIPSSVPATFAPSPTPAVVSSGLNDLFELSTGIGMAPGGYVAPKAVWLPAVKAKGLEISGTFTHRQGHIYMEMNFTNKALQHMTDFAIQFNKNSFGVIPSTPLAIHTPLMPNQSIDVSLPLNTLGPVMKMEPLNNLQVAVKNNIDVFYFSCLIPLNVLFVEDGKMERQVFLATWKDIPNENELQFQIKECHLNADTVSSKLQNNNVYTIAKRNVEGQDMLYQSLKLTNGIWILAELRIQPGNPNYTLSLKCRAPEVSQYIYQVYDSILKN
Sequence of Integrin beta-1 (Homo sapiens) + Integrin alpha-4 (Homo sapiens) (P05556 whole entry, looked up): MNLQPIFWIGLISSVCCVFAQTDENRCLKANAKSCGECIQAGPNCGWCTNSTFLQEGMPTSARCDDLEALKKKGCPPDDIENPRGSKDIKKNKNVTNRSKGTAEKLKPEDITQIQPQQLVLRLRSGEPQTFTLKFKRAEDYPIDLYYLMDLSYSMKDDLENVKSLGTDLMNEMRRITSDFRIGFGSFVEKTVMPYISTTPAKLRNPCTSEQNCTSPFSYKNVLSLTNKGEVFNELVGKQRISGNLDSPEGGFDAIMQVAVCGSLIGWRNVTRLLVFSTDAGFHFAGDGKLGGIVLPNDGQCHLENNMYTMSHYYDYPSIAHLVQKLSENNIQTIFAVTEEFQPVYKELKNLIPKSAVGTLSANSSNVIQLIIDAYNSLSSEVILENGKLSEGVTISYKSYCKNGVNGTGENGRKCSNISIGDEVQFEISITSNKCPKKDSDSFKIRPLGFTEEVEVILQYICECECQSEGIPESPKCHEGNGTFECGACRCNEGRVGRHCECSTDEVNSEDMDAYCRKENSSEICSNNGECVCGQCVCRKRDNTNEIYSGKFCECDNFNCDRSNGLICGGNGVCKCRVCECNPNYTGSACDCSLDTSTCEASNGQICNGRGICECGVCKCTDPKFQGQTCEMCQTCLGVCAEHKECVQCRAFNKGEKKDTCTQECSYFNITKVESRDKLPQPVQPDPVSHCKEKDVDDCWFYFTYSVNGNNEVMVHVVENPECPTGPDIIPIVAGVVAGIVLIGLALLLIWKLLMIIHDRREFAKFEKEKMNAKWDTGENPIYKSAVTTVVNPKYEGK
Sequence of Integrin beta-1 (Homo sapiens) + Integrin alpha-4 (Homo sapiens) (P13612 whole entry, looked up): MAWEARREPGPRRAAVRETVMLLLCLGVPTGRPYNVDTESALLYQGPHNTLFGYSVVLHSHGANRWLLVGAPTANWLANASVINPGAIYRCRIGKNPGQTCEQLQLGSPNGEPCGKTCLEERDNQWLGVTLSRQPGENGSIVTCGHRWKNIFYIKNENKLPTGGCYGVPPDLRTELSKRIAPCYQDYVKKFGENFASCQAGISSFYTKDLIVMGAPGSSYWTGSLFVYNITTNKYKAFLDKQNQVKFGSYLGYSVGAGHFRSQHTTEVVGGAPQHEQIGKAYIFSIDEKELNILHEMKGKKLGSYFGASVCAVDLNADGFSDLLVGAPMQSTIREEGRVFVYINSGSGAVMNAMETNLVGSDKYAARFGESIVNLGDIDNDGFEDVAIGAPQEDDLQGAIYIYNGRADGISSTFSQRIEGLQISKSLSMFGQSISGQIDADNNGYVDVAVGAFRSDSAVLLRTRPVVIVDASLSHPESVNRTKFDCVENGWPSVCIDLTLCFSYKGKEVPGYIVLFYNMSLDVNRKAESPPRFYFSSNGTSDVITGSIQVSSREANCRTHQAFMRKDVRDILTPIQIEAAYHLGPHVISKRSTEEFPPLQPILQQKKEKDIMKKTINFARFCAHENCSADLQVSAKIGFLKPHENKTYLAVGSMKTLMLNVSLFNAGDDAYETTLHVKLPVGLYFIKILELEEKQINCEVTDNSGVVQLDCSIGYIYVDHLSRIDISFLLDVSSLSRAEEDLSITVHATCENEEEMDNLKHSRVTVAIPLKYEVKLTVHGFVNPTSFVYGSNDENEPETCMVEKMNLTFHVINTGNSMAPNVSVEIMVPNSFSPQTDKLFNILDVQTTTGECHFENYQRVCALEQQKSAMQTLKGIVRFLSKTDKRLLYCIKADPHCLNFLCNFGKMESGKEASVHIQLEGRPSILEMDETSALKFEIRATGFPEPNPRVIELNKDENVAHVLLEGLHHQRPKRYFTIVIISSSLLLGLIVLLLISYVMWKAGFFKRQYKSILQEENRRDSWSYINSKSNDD

As to `CC(C)OC(=O)c1ccc(NC(=O)c2cncc(Br)c2)cc1`, the percent of DMSO control GFP in assay [1] was 103% (inactive). Also, the GFP response vs DMSO is 104% (inactive) in assay [2] and 103% (inactive) in assay [4]. In addition, the percent response of DMSO control in [3] was 98.6% (inactive). In addition, the GFP response, % of DMSO in assay [5] is 88.5% (inactive). The compound further came in with a double positive events in assay [6] of 56.1%. In addition, the vesicle binding response in [6] is 143% (inactive). In addition, the inhibition in assay [7] was 16.3% (inactive); in [11], -2.11% (inactive); in assay [15], -3% (inactive). In addition, the superoxide response (% of plate) in assay [8] was 114% (inactive). In assay [9], the aptamer binding inhibition is -1% (inactive). Further, the response is 0.79% (inactive) in [10] and 4.94% (inactive) in assay [12]. Besides, the binding (% of control) in assay [13] is 99% (inactive). In assay [14], the efflux inhibition (fraction of control) is 0.04 (inactive). Besides, the differentiation response in assay [16] is -7.5% (inactive).
On to `COc1cccc(OCC(O)CO)c1` (stereo not given), for which the percent of DMSO control GFP in assay [1] was 97.6% (inactive). Moreover, the GFP response vs DMSO in [2] was 91.9% (inactive); in assay [4], 78.6% (inactive). Moreover, in [3], the percent response of DMSO control is 107% (inactive). In addition, the GFP response, % of DMSO in assay [5] was 91.6% (inactive). The compound also yielded a double positive events in [6] of 58.2%. In [6], the vesicle binding response is 160% (inactive). Moreover, the inhibition in assay [7] is 0.94% (inactive); in [11], 11.4% (inactive); in assay [15], 1% (inactive). Also, the superoxide response (% of plate) in assay [8] is 94.9% (inactive). For the same compound, the aptamer binding inhibition in assay [9] is 4% (inactive). Also, the response in [10] was 3.25% (inactive); in assay [12] it was -1.06% (inactive). In addition, the binding (% of control) in [13] is 99.9% (inactive). Also, the efflux inhibition (fraction of control) in assay [14] was -0.1 (inactive). Moreover, the differentiation response in assay [16] was -4% (inactive).
`COc1cc(NC(=S)NC(=O)c2cccs2)ccc1NC(=O)C(C)C`: the percent of DMSO control GFP in assay [1] is 99.7% (inactive). The GFP response vs DMSO was 108% (inactive) in [2] and 124% (inactive) in [4]. Also, in assay [3], the percent response of DMSO control was 90.1% (inactive). Besides, the GFP response, % of DMSO in assay [5] was 101% (inactive). This compound returned a double positive events in assay [6] of 66.4%. The vesicle binding response in assay [6] is 265% (inactive). Besides, the inhibition in [7] is -14.1% (inactive); in assay [11], -6.94% (inactive); in assay [15], 9% (inactive). Besides, in assay [8], the superoxide response (% of plate) was 113% (inactive). Moreover, in assay [9], the aptamer binding inhibition is 3% (inactive). The response in [10] was -2.44% (inactive); in assay [12] it was 1.32% (inactive). Also, the binding (% of control) in [13] is 96.8% (inactive). Besides, the efflux inhibition (fraction of control) in assay [14] is 0.05 (inactive). The differentiation response in [16] was -28% (inactive).
`CC(=O)C1=C(O)C(=O)N(CC(=O)O)C1c1ccccc1Cl` (stereo not given): the percent of DMSO control GFP in assay [1] was 93.5% (inactive). Moreover, the results for the GFP response vs DMSO in assay [2] and in [4] were 136% (inactive) and 82.5% (inactive), respectively. Also, the percent response of DMSO control in [3] was 88.6% (inactive). Also, the GFP response, % of DMSO in [5] is 90.3% (inactive). The double positive events in assay [6] came out at 54.3%. For the same compound, in assay [6], the vesicle binding response is 175% (inactive). For the same compound, the inhibition is 10.3% (inactive) in assay [7], 1.11% (inactive) in assay [11] and 13% (inactive) in [15]. Besides, in assay [8], the superoxide response (% of plate) is 106% (inactive). In addition, the aptamer binding inhibition in assay [9] was 4% (inactive). Besides, the response in assay [10] is -4% (inactive); in [12], 0% (inactive). Further, the binding (% of control) in assay [13] is 100% (inactive). For the same compound, in assay [14], the efflux inhibition (fraction of control) is -0.2 (inactive). In addition, the differentiation response in [16] was -4.91% (inactive).
Consider `CC(=O)CCc1c(C)c2cccc(C)c2[nH]c1=O`, for which the percent of DMSO control GFP in assay [1] was 104% (inactive). Besides, the GFP response vs DMSO in [2] is 99.6% (inactive); in assay [4] it was 97.4% (inactive). For the same compound, the percent response of DMSO control in [3] was 103% (inactive). In addition, the GFP response, % of DMSO in [5] was 98.8% (inactive). Also, the double positive events in [6] was determined as 56.4%. Besides, the vesicle binding response in assay [6] is 269% (inactive). Moreover, the inhibition in assay [7] was -9.98% (inactive); in assay [11], -3.21% (inactive); in assay [15], 9% (inactive). The superoxide response (% of plate) in assay [8] was 105% (inactive). For the same compound, in assay [9], the aptamer binding inhibition is 1% (inactive). For the same compound, the response was -3.42% (inactive) in [10] and -0.84% (inactive) in [12]. The binding (% of control) in assay [13] was 95.5% (inactive). Also, in [14], the efflux inhibition (fraction of control) was -0.03 (inactive). In assay [16], the differentiation response is -18.4% (inactive).
